# Reference: PubChem BioAssay
# Active and inactive are the calls of the source. Unless noted, the rule behind the calls is not given here.
# How the values were obtained:
# [1] = A549 cell viability effects, profiling panel, calcein-AM fluorescence, 48 h, basal (AID 1162); conditions: higher = more signal; note: test concentration not given here
# [2] = adipocyte viability effects, profiling panel, cell-based, 3T3-L1 adipocytes, calcein-AM fluorescence, 48 h, basal (AID 1163); conditions: 3T3-L1 adipocytes viability, higher = more signal; note: test concentration not given here
# [3] = HepG2 cell viability effects, profiling panel, calcein-AM fluorescence, 48 h, basal (AID 1164); conditions: higher = more signal; note: test concentration not given here
# [4] = MM1S cell viability effects, profiling panel, calcein-AM fluorescence, 48 h, basal (AID 1165); conditions: higher = more signal;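 note: viability of MM1S multiple myeloma cells under basal unstimulated conditions; test concentration not given here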
# [5] = basal RPMI8226 viability, no added stimulus, profiling panel, cell-based, calcein-AM fluorescence, 48 h, PK04 Diversity Set (AID 1166); conditions: RPMI8226 myeloma viability, higher = more signal;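 note: cells grown under basal conditions without added stimulus; test concentration not given here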
# [6] = basal HepG2 mitochondrial membrane potential changes, profiling panel, cell-based, JC-1 fluorescence, 24 h, 100 nL compound (AID 1167); conditions: higher = more signal; note: test concentration not given here
# [7] = basal 3T3-L1 adipocyte mitochondrial potential changes, profiling panel, cell-based, JC-1 fluorescence, 3T3-L1 adipocytes, 24 h, 100 nL compound (AID 1168); conditions: JC-1 mitochondrial fluorescence, higher = more signal, called active from +8 up or from −8 down; note: test concentration not given here
# [8] = basal RPMI8226 mitochondrial membrane potential changes, profiling panel, cell-based, JC-1 fluorescence, 24 h, 100 nL compound (AID 1169); conditions: RPMI8226 myeloma, JC-1 mitochondrial potential fluorescence, higher = more signal; note: test concentration not given here
# [9] = basal MM1S mitochondrial membrane potential changes, profiling panel, cell-based, JC-1 fluorescence, 24 h, 100 nL compound (AID 1170); conditions: higher = more signal; note: test concentration not given here
# [10] = A549 lung cancer cell viability effects, profiling panel, resazurin fluorescence, 24 h, PK04 Diversity Set (AID 1171); conditions: higher = more signal, called active from +8 up or from −8 down; note: test concentration not given here
# [11] = HepG2 liver cancer cell viability effects, profiling panel, resazurin fluorescence, 24 h, PK04 Diversity Set (AID 1172); conditions: higher = more signal; note: test concentration not given here
# [12] = basal S. cerevisiae growth modulation, no modifier, primary screen, OD600, strain BY4716, 24 h, basal condition (AID 1173); conditions: OD600, 24 h, higher = more signal, called active from +8 up or from −8 down
# [13] = MM1S myeloma cell viability, profiling panel, resazurin fluorescence, basal, 24 h, PK04 Diversity Set (AID 1174); conditions: higher = more signal, called active from +8 up or from −8 down;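 note: MM1S multiple myeloma cell line; test concentration not given here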
# [14] = target: Dihydroorotate dehydrogenase (quinone), mitochondrial (Plasmodium falciparum (isolate 3D7)) (UniProt Q08210); assay: PfDHODH enzyme inhibitors, primary screen, biochemical, C-terminal His tag, absorbance 600 nm (AID 1175); conditions: DCIP absorbance 600 nm, higher = more signal, called active from +8 up or from −8 down;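 note: recombinant parasite enzyme with a five histidine tag at its C terminus; test concentration not given here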
# [15] = P. aeruginosa biofilm formation inhibitors, primary screen, strain PAO1, LB-PBS medium, absorbance 600 nm (AID 1176); note: test concentration not given here; conditions: P. aeruginosa PAO1 growth/biofilm, A600, 12 h; higher = more signal
# [16] = S. cerevisiae RM11-1a growth modifiers, primary screen, strain RM11-1a, OD600, basal, 24 h (AID 1177); conditions: OD600, 24 h, higher = more signal, called active from +8 up or from −8 down;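 note: cultures grown under basal conditions with no added stressor; test concentration not given here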
# [17] = E. coli acrAB mutant growth effects, primary screen, E. coli filamentation inducers, strain DRC39, OD650, 24 h (AID 1178); conditions: higher = more signal, called active from +8 up or from −8 down;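 note: growth measured as culture turbidity by optical density at 650 nm; test concentration not given here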
# [18] = E. coli acrAB mutant growth effects, primary screen, E. coli filamentation inducers, strain DRC39, OD650, 48 h (AID 1179);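 note: screen aims at cell division blockers that make cells filament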; conditions: E. coli DRC39 delta-acrAB growth, higher = more signal, called active from +8 up or from −8 down
# [19] = RPMI8226 myeloma cell viability, profiling panel, resazurin fluorescence, basal, 24 h, PK04 Diversity Set (AID 1180); conditions: higher = more signal;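 note: RPMI8826 multiple myeloma cell line at 5000 cells per well; test concentration not given here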
# [20] = target: E3 ubiquitin-protein ligase XIAP (Homo sapiens) (UniProt P98170); assay: XIAP binders, primary screen, biophysical, small-molecule microarray, fluorescence 635 nm (AID 1181); conditions: small-molecule microarray binding, higher = more signal;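 note: score merges 667 nm emission and signal to noise over triplicate slides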
# E3 ubiquitin-protein ligase XIAP (Homo sapiens), sequence (P98170 whole entry, looked up): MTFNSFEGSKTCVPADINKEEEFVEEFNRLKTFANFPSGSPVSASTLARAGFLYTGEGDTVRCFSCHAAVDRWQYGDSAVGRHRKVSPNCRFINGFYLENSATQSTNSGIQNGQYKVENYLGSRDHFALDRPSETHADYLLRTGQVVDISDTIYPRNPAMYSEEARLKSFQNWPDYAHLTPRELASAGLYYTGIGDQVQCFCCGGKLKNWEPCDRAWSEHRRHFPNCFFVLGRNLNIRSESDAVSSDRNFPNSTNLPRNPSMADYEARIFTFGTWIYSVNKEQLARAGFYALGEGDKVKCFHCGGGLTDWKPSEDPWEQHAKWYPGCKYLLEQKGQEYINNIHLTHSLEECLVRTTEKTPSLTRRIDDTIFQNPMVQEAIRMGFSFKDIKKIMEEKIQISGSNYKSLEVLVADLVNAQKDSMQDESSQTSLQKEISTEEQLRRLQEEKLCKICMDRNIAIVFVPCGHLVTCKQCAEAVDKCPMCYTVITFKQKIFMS
# Dihydroorotate dehydrogenase (quinone), mitochondrial (Plasmodium falciparum (isolate 3D7)), sequence (Q08210 whole entry, looked up): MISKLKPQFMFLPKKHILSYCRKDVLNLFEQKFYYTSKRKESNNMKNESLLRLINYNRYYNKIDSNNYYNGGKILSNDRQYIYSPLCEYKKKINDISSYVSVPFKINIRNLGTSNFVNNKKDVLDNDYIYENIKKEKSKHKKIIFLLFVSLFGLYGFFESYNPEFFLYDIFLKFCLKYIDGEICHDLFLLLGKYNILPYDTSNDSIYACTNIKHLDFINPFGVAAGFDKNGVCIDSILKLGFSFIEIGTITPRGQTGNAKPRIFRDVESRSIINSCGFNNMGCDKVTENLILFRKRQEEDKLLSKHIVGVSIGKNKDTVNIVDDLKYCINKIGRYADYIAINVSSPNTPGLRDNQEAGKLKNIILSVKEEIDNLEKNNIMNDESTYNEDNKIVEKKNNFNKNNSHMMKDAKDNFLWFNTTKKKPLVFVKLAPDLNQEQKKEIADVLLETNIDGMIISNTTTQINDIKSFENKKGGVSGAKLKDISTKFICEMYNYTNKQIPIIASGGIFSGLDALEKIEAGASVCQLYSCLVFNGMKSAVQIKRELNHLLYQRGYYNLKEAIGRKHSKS
SMILES,z-score [1],z-score [2],z-score [3],z-score [4],z-score [5],z-score [6],z-score [7],z-score [8],z-score [9],z-score [10],z-score [11],z-score [12],z-score [13],composite z-score [14],z-score [15],z-score [16],z-score [17],z-score [18],z-score [19],composite z-score [20]
CC(C)CN1C(=O)[C@@]2(Cc3ccccc31)c1ccccc1C(=O)N(Cc1ccccc1C(F)(F)F)[C@H]2c1ccc(CO)cc1,1.23,1.06,0.493,0.939,1.2,0.786,-1.55 (inactive),0.01,-0.534,-0.236 (inactive),0.869,-1.94 (inactive),-0.696 (inactive),-4.83 (inactive),-0.103 (inactive),-2.06 (inactive),0.897 (inactive),1.72 (inactive),0.478,0.661
COCCOC(=O)N1C(=O)[C@@]2(c3cc(C#CCC(C(=O)OC)C(=O)OC)ccc31)[C@H](c1ccc(OCCO)cc1)N1[C@H](c3ccccc3)[C@H](c3ccccc3)OC(=O)[C@H]1[C@@H]2C(=O)N1CCN(c2ncccn2)CC1,-0.828,1.2,-0.709,-0.0585,-1.07,-0.49,0.436 (inactive),-0.262,-1.53,1.83 (inactive),1.27,0.588 (inactive),-0.199 (inactive),1.35 (inactive),2.06 (inactive),1.82 (inactive),0.362 (inactive),-0.108 (inactive),0.262,-0.22
C[C@H]1C2=C3C(CC[C@H]4C(OCc5ccc(F)cc5C(F)(F)F)OC[C@](C)([C@@H]34)N(C(=O)OC(C)(C)C)C2)C(CO)C1CO (stereo not given in full),-1.49,-0.723,-0.907,-3.22,-4.68,-0.987,-1.13 (inactive),-0.522,0.0495,-0.629 (inactive),-1.49,0.964 (inactive),-2.08 (inactive),-0.108 (inactive),2.31 (inactive),1.04 (inactive),-1.36 (inactive),-0.895 (inactive),-1.62,0.147
NC(=O)N1C(=O)C2C(C1=O)C1C=C(c3ccc(CO)cc3)C2C(C2CC2)N1Cc1sc2ccccc2c1Cl (stereo not given),0.965,0.21,0.197,-3.27,-3.61,0.159,0.189 (inactive),-0.65,-0.311,-0.207 (inactive),-0.131,-2.55 (inactive),-1.06 (inactive),-2.67 (inactive),-0.836 (inactive),-0.484 (inactive),0.927 (inactive),0.112 (inactive),-1.23,-0.117
COCCOC(=O)N1C(=O)[C@@]2(c3ccccc31)[C@H](C(=O)N1CCN(c3ncccn3)CC1)[C@H]1C(=O)O[C@H](c3ccccc3)[C@H](c3ccccc3)N1[C@@H]2c1ccc(OCCO)cc1,1.16,-0.069,1.39,-0.198,-0.156,1.38,0.865 (inactive),-0.459,-1.27,0.218 (inactive),0.0481,1.89 (inactive),0.351 (inactive),-1.04 (inactive),2 (inactive),2.64 (inactive),0.0841 (inactive),1.19 (inactive),0.253,0.0924
Cc1ccc(S[C@]2(C(=O)NC3CC3)CC(=O)N(Cc3ccccc3Cl)[C@@H]2c2ccc(CO)cc2I)cc1,0.0293,0.0656,0.556,-2.36,-2.05,0.474,0.515 (inactive),-0.498,-1.45,-0.889 (inactive),-0.451,-4.44 (inactive),-3.72 (inactive),-2.13 (inactive),0.348 (inactive),-0.526 (inactive),0.17 (inactive),0.932 (inactive),-1.61,-0.0118
O=C1O[C@@H](c2ccccc2)[C@@H](c2ccccc2)N2[C@@H](c3ccc(O)cc3)[C@]3(C(=O)Nc4ccc(C#CCCO)cc43)[C@@H](C(=O)Nc3nc4ccccc4s3)[C@H]12,1.06,0.225,0.609,-2.66,-2.65,-3.79,-1.3 (inactive),-0.503,-1.03,0.621 (inactive),0.43,0.442 (inactive),0.307 (inactive),-0.292 (inactive),0.513 (inactive),0.948 (inactive),-0.0791 (inactive),0.282 (inactive),0.73,-0.0918
C=C(CCCC)C(=O)CC[C@@H](OC(=O)c1ccccc1-c1ccccc1C(=O)O)c1cccc(OCCO)c1,0.78,1.12,0.215,-3.41,-3.91,-1.88,0.584 (inactive),-0.694,0.0735,0.675 (inactive),-0.269,-1.46 (inactive),-0.348 (inactive),-0.556 (inactive),0.543 (inactive),0.134 (inactive),-0.285 (inactive),-0.549 (inactive),-0.301,-0.23
COc1ccccc1CN1C(=O)c2ccccc2[C@](Cc2ccccc2I)(C(=O)NC(C)C)[C@@H]1c1ccc(CO)cc1,0.312,0.771,-0.185,-1.38,-2.99,1.63,-0.0467 (inactive),-0.507,-1.82,-0.306 (inactive),0.985,-0.601 (inactive),-0.577 (inactive),-2.47 (inactive),-0.379 (inactive),0.862 (inactive),1.05 (inactive),1.01 (inactive),-0.305,-0.253
